Experimental data from PubChem BioAssay (NCATS).
Records with an inconclusive call do not appear. Entries that show only a call come without a potency. Activity calls are given as the source filed them. Calls follow the shape of the dose curve; as a rule, active = well fitted inhibition curve with a large enough effect; inconclusive = small, poorly fitted or top-dose-only effect; inactive = flat fitted curve, though single readings scatter. Where a SMILES comes first, the peptide text is derived from it. Bridges are numbered along the chain shown (N, C = ends). [ ]: non-standard residue; d: D form. hArg = N=C(N)NCCCC[C@H](N)C(=O)O; Mpa = O=C(O)CCS

What follows are molecules tested on DFO2036 (assay: qHTS profiling for inhibitors of Plasmodium falciparum proliferation (AID 504749; also: nearly all actives have a fitted effect of over 60% in size)). Details: P. falciparum in erythrocytes, SYBR Green DNA, 72 h; series mostly up to 28.7 µM.
Method in brief: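 SYBR Green fluorescence of parasite DNA, read after lysis and overnight dark incubation, measured growth over 72 h in erythrocyte culture at 0.3% parasitemia and 2.5% hematocrit. Data normalised to DMSO and 0.29 uM artemisinin, with plate-drift correction.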

Structure (SMILES) | Potency
O=C(Cn1ccnc1[N+](=O)[O-])NCCO | inactive
Cc1c(C)c2c(c(C)c1OC(=O)c1cccnc1)CC[C@@](C)(CCC[C@H](C)CCC[C@H](C)CCCC(C)C)O2 | inactive
COc1ccc2cc(CCC(C)=O)ccc2c1 | inactive
CN(C/C=C/C#CC(C)(C)C)Cc1cccc2ccccc12 | inactive
CCN(CC)CCc1nc(-c2ccccc2)no1 | inactive
COc1nccnc1NS(=O)(=O)c1ccc(N)cc1 | inactive
Cn1c([N+](=O)[O-])cnc1COC(N)=O | inactive
COC(=O)c1ccc(O)cc1 | inactive
CC[N+](CC)(CC(=O)Nc1c(C)cccc1C)Cc1ccccc1 | inactive
CC1CCN(CCCC(=O)c2ccc(F)cc2)CC1 | inactive
COc1ccccc1OC(=O)Oc1ccccc1OC | inactive
CN1CCCN=C1COC(=O)C(O)(c1ccccc1)C1CCCCC1 (stereo not given) | inactive
O=C(/C=C/c1ccccc1)OCc1ccccc1 | inactive
Cc1c(Cn2ccnc2)c2ccccc2n1CCC(=O)O | inactive
NC(=O)[C@@H]1CSSCCC(=O)N[C@@H](CCCCN=C(N)N)C(=O)NCC(=O)N[C@@H](CC(=O)O)C(=O)N[C@@H](Cc2c[nH]c3ccccc23)C(=O)N2CCC[C@H]2C(=O)N1 ([Mpa][hArg]GDWPC-NH2; disulfide 1-7) | inactive
N[C@@H](Cc1ccc(O)cc1)C(=O)O | inactive
CC1CCc2cc(F)cc3c(=O)c(C(=O)O)cn1c23 (stereo not given) | inactive
C[C@@H]1O[C@@H](OC[C@H]2O[C@@H](Oc3c(-c4ccc(O)c(O)c4)oc4cc(O)cc(O)c4c3=O)[C@H](O)[C@@H](O)[C@@H]2O)[C@H](O)[C@H](O)[C@H]1O | inactive

Structure (SMILES) | Potency
Cc1onc(-c2ccccc2)c1-c1ccc(S(N)(=O)=O)cc1 | inactive
COc1ccc(C(=O)NCc2ccc(OCCN(C)C)cc2)cc1OC | inactive
Cc1ccsc1C(=CCCN1CCC[C@@H](C(=O)O)C1)c1sccc1C | inactive
CCCCCCCC(=O)OCC(COC(=O)CCCCCCC)OC(=O)CCCCCCC | inactive
CN/C(=C\[N+](=O)[O-])NCCSCc1csc(CN(C)C)n1 | inactive
CCN1CC(CCN2CCOCC2)C(c2ccccc2)(c2ccccc2)C1=O (stereo not given) | inactive
NS(=O)(=O)c1ccc(C(=O)O)cc1 | inactive
CCOC(N)=O | inactive
Cc1c(NC(C)C)c(=O)n(-c2ccccc2)n1C | inactive
CCOc1ccc(C(=O)OCCN(CC)CC)cc1 | inactive
O=C(OOC(=O)c1ccccc1)c1ccccc1 | inactive
C=CCSCC1Nc2cc(Cl)c(S(N)(=O)=O)cc2S(=O)(=O)N1 (stereo not given) | inactive
Cc1c(NC(=O)c2cccnc2)c(=O)n(-c2ccccc2)n1C | inactive
CCCCCCCCCCC(CO)CCCCCCCC (stereo not given) | inactive
CCOc1cc(NC(C)=O)ccc1C(=O)OC | inactive
Cc1ncc(CO)c(CN)c1O | inactive
NS(=O)(=O)c1ccc(NC(=O)CCC(=O)O)cc1 | inactive
